Reference: PubChem BioAssay (Tox21)
Results filed as inconclusive are left out. Entries that show only a call come without a potency. Active and inactive are the calls of the source. Calls come from the whole dose curve.

Test: G protein-coupled receptor (GPCR) small molecule agonists, calcium flux assay: HEK293 wild type cell line counter screen (AID 1920065)
Conditions: HEK293 WT calcium flux, fluorescence, agonist mode; series mostly up to 57.6 µM
Outline: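 Kinetic fluorescence at Ex/Em 480/540, recorded every second over 3 min, served as the read-out after compound addition. Each compound was tested at 15 concentrations in triplicate on cells pre-loaded with calcium dye for 1 h.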
For `O=C(NCc1cccnc1)Nc1ccc([N+](=O)[O-])cc1`, the Potency was “inactive”. In the case of `ClC1=C(Cl)[C@]2(Cl)[C@@H]3[C@@H](Cl)[C@H](Cl)C[C@@H]3[C@@]1(Cl)C2(Cl)Cl`, the Potency is reported as “inactive”. In the case of `COP(=O)(OC)OC=C(Cl)Cl`, the Potency is reported as “inactive”. In the case of `CNC(=O)CSP(=S)(OC)OC`, the Potency is reported as “inactive”. For `CCOP(=O)(O)OCC` (tested in a mixture with another compound), the Potency was “inactive”. For `CC(C)OC(=O)Nc1cccc(Cl)c1`, the Potency was “inactive”. In the case of `C=CCc1ccc(OC)cc1`, the Potency is reported as “inactive”. For `Oc1ccc(C(c2ccc(O)cc2)(C(F)(F)F)C(F)(F)F)cc1`, the Potency was “inactive”. In the case of `COc1cc(OC)nc(NC(=O)NS(=O)(=O)c2ncccc2C(=O)N(C)C)n1`, the Potency is reported as “inactive”. In the case of `O=C(Cl)CCl`, the Potency is reported as “inactive”. In the case of `NC(=O)CF`, the Potency is reported as “inactive”. With `CC(=[OH+])/C=C(/C)[O-].CC(=[OH+])/C=C(\C)[O-].CC(=[OH+])/C=C(\C)[O-].[Al]` the Potency was “inactive”. With `CC(C)(C)OOC(=O)c1ccccc1` the Potency was “inactive”. With `Nc1ccc(-c2ccc(N)cc2)cc1` the Potency was “inactive”. With `COP(N)(=O)SC` (stereo not drawn) the Potency was “inactive”. With `Cc1ccc([N+](=O)[O-])cc1C` the Potency was “inactive”. For `NC(=O)O`, the Potency was “inactive”. For `Clc1cccc(Cl)c1`, the Potency was “inactive”. With `CC(COc1ccc(Oc2ccccc2)cc1)Oc1ccccn1` (stereo not drawn) the Potency was “inactive”. For `O=C(CBr)c1ccc(O)cc1`, the Potency was “inactive”. With `Cn1c(-c2ccccc2)cc(-c2ccccc2)[n+]1C` the Potency was “inactive”. In the case of `O=C1CCCN1`, the Potency is reported as “inactive”. In the case of `CCCCCCCCCCCCCCCC[N+](C)(C)C`, the Potency is reported as “inactive”. For `O=S(=O)(O)OOS(=O)(=O)O`, the Potency was “inactive”. In the case of `CCCCCCCCOC(=O)c1ccccc1C(=O)OCCCCCCCC`, the Potency is reported as “inactive”. For `COP(=S)(OC)SCN1C(=O)c2ccccc2C1=O`, the Potency was “inactive”. For `O=c1[nH]c(=O)n(Cl)c(=O)n1Cl`, the Potency was “inactive”. With `CCOP(OCC)OCC` the Potency was “inactive”. In the case of `OCC1CO1` (stereo not drawn), the Potency is reported as “inactive”. For `CCOP(=S)(OCC)SCCSCC`, the Potency was “inactive”. With `COP(=S)(OC)Oc1ccc([N+](=O)[O-])cc1` the Potency was “inactive”. For `COc1ccc2c3c1O[C@H]1[C@@H](O)C=C[C@H]4[C@@H](C2)N(C)CC[C@@]341`, the Potency was “inactive”. For `Oc1ccc(Cl)cc1Cc1ccccc1`, the Potency was “inactive”. For `C=C(Cl)CCl`, the Potency was “inactive”. In the case of `Cc1ccc(Cl)c(O)c1`, the Potency is reported as “inactive”. In the case of `CCN(CC)N=O`, the Potency is reported as “inactive”.

Test: p53 small molecule agonists, cell-based qHTS assay with human liver microsomes (AID 1963577);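 note: p53 response element beta-lactamase reporter cells with liver microsomes plus NADPH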
Conditions: HCT-116 p53RE-bla with human liver microsomes, ratio, 16 h; series mostly up to 66 µM
Outline: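 Steps: plate p53RE-bla cells, incubate 5 h at 37 C; add compound in DMSO; add microsomes (0.5 mg/mL final) and NADPH (0.5 mg/mL final); incubate 16 h at 37 C; add LiveBLAzer, 2 h RT; read fluorescence.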
In the case of `O=C(NCc1cccnc1)Nc1ccc([N+](=O)[O-])cc1`, the Potency is reported as “inactive”. For `ClC1=C(Cl)[C@]2(Cl)[C@@H]3[C@@H](Cl)[C@H](Cl)C[C@@H]3[C@@]1(Cl)C2(Cl)Cl`, the Potency was “inactive”. For `CC(C)OC(=O)Nc1cccc(Cl)c1`, the Potency was “inactive”. In the case of `Oc1ccc(C(c2ccc(O)cc2)(C(F)(F)F)C(F)(F)F)cc1`, the Potency is reported as “inactive”. For `COc1cc(OC)nc(NC(=O)NS(=O)(=O)c2ncccc2C(=O)N(C)C)n1`, the Potency was “inactive”. For `O=C(Cl)CCl`, the Potency was “inactive”. For `NC(=O)CF`, the Potency was “inactive”. With `CC(=[OH+])/C=C(/C)[O-].CC(=[OH+])/C=C(\C)[O-].CC(=[OH+])/C=C(\C)[O-].[Al]` the Potency was “inactive”. For `Cc1ccc(CCl)cc1`, the Potency was “inactive”. In the case of `CC(C)(C)OOC(=O)c1ccccc1`, the Potency is reported as “inactive”. For `Nc1ccc(-c2ccc(N)cc2)cc1`, the Potency was “inactive”. For `NC(=O)O`, the Potency was “inactive”. For `O=C(CBr)c1ccc(O)cc1`, the Potency was “inactive”. For `Cn1c(-c2ccccc2)cc(-c2ccccc2)[n+]1C`, the Potency was “inactive”. With `CCCCCCCCOC(=O)c1ccccc1C(=O)OCCCCCCCC` the Potency was “inactive”. With `CCCCCCCCCCCCCl` the Potency was “inactive”. With `CCOP(OCC)OCC` the Potency was “inactive”. For `OCC1CO1` (stereo not drawn), the Potency was “inactive”. In the case of `COc1ccc2c3c1O[C@H]1[C@@H](O)C=C[C@H]4[C@@H](C2)N(C)CC[C@@]341`, the Potency is reported as “inactive”. In the case of `Oc1ccc(Cl)cc1Cc1ccccc1`, the Potency is reported as “inactive”. In the case of `C=C(Cl)CCl`, the Potency is reported as “inactive”. With `Cc1ccc(Cl)c(O)c1` the Potency was “inactive”.

Test: p53 small molecule agonists, cell-based qHTS assay with rat liver microsomes (AID 1963578)
Conditions: HCT-116 p53RE-bla, beta-lactamase ratio, 16 h; series mostly up to 66 µM
Outline: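 Metabolic activation is supplied by rat liver microsomes with NADPH (each 0.5 mg/mL final). p53RE-bla cells incubate with compound 16 h at 37 C; reporter activity is measured by LiveBLAzer fluorescence.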
For `O=C(NCc1cccnc1)Nc1ccc([N+](=O)[O-])cc1`, the Potency was “inactive”. With `ClC1=C(Cl)[C@]2(Cl)[C@@H]3[C@@H](Cl)[C@H](Cl)C[C@@H]3[C@@]1(Cl)C2(Cl)Cl` the Potency was “inactive”. For `COc1cc(OC)nc(NC(=O)NS(=O)(=O)c2ncccc2C(=O)N(C)C)n1`, the Potency was “inactive”. In the case of `O=C(Cl)CCl`, the Potency is reported as “inactive”. With `NC(=O)CF` the Potency was “inactive”. In the case of `CC(=[OH+])/C=C(/C)[O-].CC(=[OH+])/C=C(\C)[O-].CC(=[OH+])/C=C(\C)[O-].[Al]`, the Potency is reported as “inactive”. With `Cc1ccc(CCl)cc1` the Potency was “inactive”. In the case of `CC(C)(C)OOC(=O)c1ccccc1`, the Potency is reported as “inactive”. In the case of `Nc1ccc(-c2ccc(N)cc2)cc1`, the Potency is reported as “inactive”. In the case of `NC(=O)O`, the Potency is reported as “inactive”. In the case of `CC(COc1ccc(Oc2ccccc2)cc1)Oc1ccccn1` (stereo not drawn), the Potency is reported as “inactive”. In the case of `O=C(CBr)c1ccc(O)cc1`, the Potency is reported as “inactive”. For `Cn1c(-c2ccccc2)cc(-c2ccccc2)[n+]1C`, the Potency was “inactive”. For `CCCCCCCCOC(=O)c1ccccc1C(=O)OCCCCCCCC`, the Potency was “inactive”. In the case of `CCCCCCCCCCCCCl`, the Potency is reported as “inactive”. For `OCC1CO1` (stereo not drawn), the Potency was “inactive”. For `COc1ccc2c3c1O[C@H]1[C@@H](O)C=C[C@H]4[C@@H](C2)N(C)CC[C@@]341`, the Potency was “inactive”. With `Oc1ccc(Cl)cc1Cc1ccccc1` the Potency was “inactive”. For `Cc1ccc(Cl)c(O)c1`, the Potency was “inactive”. In the case of `CCN(CC)N=O`, the Potency is reported as “inactive”.
